Only some compounds are listed: those with a hit (about 7.9% of all), similar ones and a draw of the others.
HT1080 IDH1KD tx = kills HT-1080 cells with IDH1 knockdown; HT-1080 IDH1 knockdown viability, ATP luminescence, 48 h; Potency, µM (highest dose often 46.1 µM), inactives show top-dose activity, negative = toxicity, most hits filed as cytotoxic; 2% of 360,000 active; AID 686971;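 further: 0% = DMSO wells and -100% = cell-free medium wells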
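Assay cells: HT-1080 with IDH1 knockdown, 750 per well, RPMI/5% FBS. Exposure: 48 h at 37 °C following 2 h pre-incubation. Read: CellTiter-Glo luminescence; fitted concentration-response, curve class assigned.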
MCF10A rereplic = induces DNA re-replication in MCF 10a normal breast cells; AID 624296; MCF 10A DNA re-replication, Hoechst nuclear intensity, 48 h; Potency, µM (highest dose often 46.1 µM), without a hit: at the highest dose activity, positive = re-replication, actives largely listed as activators; 2.9% of 350,000 active; further: % of control where 0% means no effect; nearly all actives have a fitted effect of over 50% in size
HT1080-NT tox = kills 2HG-producing HT-1080-NT fibrosarcoma cells. HT-1080-NT fibrosarcoma viability, CellTiter-Glo ATP luminescence, 48 h. 1.6% of 360,000 active. Potency, µM (top dose mostly 46.1 µM), without a hit: at the top dose activity, negative = less viability, actives largely listed as cytotoxic. AID 686970;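 further: NT is the 2HG producing partner of a matched IDH1 knockdown line; 0% = DMSO-treated cells and -100% = media-only wells without cells; nearly all actives have a fitted effect of over 55% in size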
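A 48-hour cytotoxicity screen used HT-1080-NT cells plated 2 hours before compound delivery. ATP-based CellTiter-Glo luminescence measured viability, normalized to DMSO and no-cell controls.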
KB-V1 MDR tox = KB-V1 MDR subline cytotoxicity. KB-V1 MDR cells viability, CellTiter-Glo, 72 h. Potency, µM (top dose mostly 46.1 µM), actives largely listed as cytotoxic. 3.4% of 400,000 active. AID 1347076; further: on the % scale 0 is the no-effect control and ±100 the full control effect; nearly all actives have a fitted effect of over 60% in size
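KB-V1 MDR subline cells in DMEM (phenol-red free, 10% FBS) exposed to compounds in qHTS concentration series for 72 h at 37 degrees C. Viability read by CellTiter-Glo luminescence; concentration-effect curves fitted after normalization and correction.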
KB-3-1 cytotox = KB-3-1 parental cell cytotoxicity. KB-3-1 viability, CellTiter-Glo ATP luminescence, 72 h. 1.4% of 400,000 active. Potency, µM (top dose mostly 46.1 µM), usual class: cytotoxic; further: on the % scale 0 is the no-effect control and ±100 the full control effect; nearly all actives have a fitted effect of over 60% in size
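Cells are dispensed, compounds pinned in, plates held at 37 °C for 72 h, then CellTiter-Glo is added and luminescence read after 10 minutes. Cell line: parental KB-3-1 in phenol-red-free DMEM, 10% FBS.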
SW480 rereplic = inducers of DNA re-replication in SW480 colon cancer cells; SW480 DNA re-replication, Hoechst DNA content imaging, 48 h; AID 624297; 1.8% of 340,000 active; Potency, µM (doses to about 46.1 µM), without a hit: at the top dose re-replication activation, hits mostly activators; further: % of control where 0% means no effect; nearly all actives have a fitted effect of over 55% in size
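Readout is total intensity of Hoechst-stained nuclei, excited at 405 nm and collected at 500-530 nm. Compound treatment lasted 48 hr at 37 C in 5% CO2 before staining.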
* marks the source's active call; other numbers are inactive results; i = inactive; ? = inconclusive; / = no result shown; ! = a repeat was not active; [ ] = remark or other dose. The call rests on the fitted dose curve; in most records, active means well fitted curve in the direction sought with a large enough effect; inconclusive means small, poorly fitted or top-dose-only effect, or another doubt; inactive means no such curve, though single readings can be large; an effect the other way counts as inactive or inconclusive. Potency means the concentration at half of the fitted maximal effect.

SMILES | HT1080 IDH1KD tx | MCF10A rereplic | HT1080-NT tox | KB-V1 MDR tox | KB-3-1 cytotox | SW480 rereplic
Cc1nn(C)c(C)c1CNC(=O)c1nn2c(c1Cl)NC(c1cccs1)CC2C(F)(F)F (stereo not given) | ? | -3% | ? | 9.2µM* | ? | -3%
C=Cc1ccc(Cn2c(=O)n(-c3cccc(C)c3)c(=O)c3c2c2cc(C)ccc2n3C)cc1 | / | / | / | i | i | /
O=C(NC1=NCCS1)c1cccc(N2C(=O)c3ccccc3C2=O)c1 | 9% | 6.5µM* | 12% | ? | i | -40%
N=c1c2c(-c3ccccc3)c(-c3ccccc3)n(Cc3ccccc3)c2ncn1CCCn1ccnc1 | 23µM* | 30% | 23µM* | ? | ? | ?
COc1ccc(CCNC(=O)c2coc(=O)c(Br)c2)cc1 | ? | 5.8µM* | ? | i | ? | ?
CCCCOc1ccccc1NC(=O)Cn1c(-c2nonc2N)nc2ccccc21 | 1.3µM* | 0.79µM* | 1.5µM* | 1.8µM* | 4.6µM* | ?
CC(C)CCNC(=O)CCCOc1cc(=O)n(C)c2ccccc12 | 13% | ? | 10% | 13µM* | i | -6%
Cc1ccc(NC(=O)c2cc3c(=O)n(Cc4cccnc4)ccc3nc2C)cc1F | / | / | / | i | i | /
O=Nc1c(O)[nH]c2ccc(Cl)c(Cl)c12 | ? | 18% | ? | ? | 0.41µM* | 1%
C/C(=N\Nc1nc(C)cc(-c2ccccc2)n1)c1cccc(N)c1 | -1% | 6% | -8% | ? | ? | 1%
Cc1cc(Cl)ccc1NC(=O)C1CCCN1S(=O)(=O)c1ccc2c(c1)CCCC(=O)N2 (stereo not given) | / | / | / | i | i | /
Cc1ccc(C)c(S(=O)(=O)N2CCN(C(=O)Cc3c(F)cccc3Cl)CC2)c1 | 8% | 23% | 7% | 7.3µM* | i | 0%
Cc1ccc(OCCNS(=O)(=O)c2ccc(N3CCCC3=O)cc2)cc1 | -6% | 3% | -8% | i | i | -4%
CC(=O)/C(C#N)=C1\NC(=O)C(Cc2ccc(C)c(Cl)c2)S1 (stereo not given) | ? | ? | -28% | 9.2µM* | 18µM* | -10%
CCCCCCCCCCCCCCCCOP(=O)([O-])OCC[N+](C)(C)C | / | 4% | / | / | / | ?
O=S(NCc1ccco1)C12CC3CC(CC(C3)C1)C2 (stereo not given) | -8% | 21µM* | 6% | i | i | -2%
CCCN(C)CCCOc1cc2nc(N3CCCN(C)CC3)nc(NC3CCN(C)CC3)c2cc1OC | / | / | / | i | ? | /
COC(=O)c1cc2c(n1S(=O)(=O)c1ccc(C)cc1)C(=O)C(=O)c1[nH]cc(C(=O)OCc3ccccc3)c1-2 | 3.7µM* | 8% | 9.2µM* | 7.3µM* | 3.3µM* | ?
Cc1ccc(-c2nn(-c3ccccc3)cc2NC(=O)CCl)cc1 | 7.3µM* | ? | 5.2µM* | ? | 8.2µM* | 18µM*
CC1CCC(C(C)C)C(OC(=O)Cn2c(-c3ccc(Br)cc3)[n+](C)c3ccccc32)C1 (stereo not given) | 16µM* | ? | 10µM* | ? | 18µM*! | ?
COC(CN(C(=O)CCl)C(C(=O)NC1CCCCC1)c1ccc(Cl)cc1)OC (stereo not given) | -19% | 12% | -11% | ? | ? | 9%
Cn1c(=O)c2c(nc(Br)n2CCc2ccccc2)n(C)c1=O | 1%[9.24 µM] | 12% | -5% | 16µM* | i | -8%
CCN(CC)S(=O)(=O)c1ccc2c(c1)nc(CN(C)C(=O)c1cccc(Cl)c1)n2C | / | / | / | i | i | /
O=c1c2ccccc2c(=O)n(-c2ccccc2)n1CCCCBr | 0% | 7.3µM* | 7% | i | i | -2%
COc1ccc(CCC(=O)Nc2ccc(-c3noc(-c4ccc(OC)c(OC)c4)n3)cc2)cc1 | 0% | ? | -7% | ? | i | -9%
SMILES | HT1080 IDH1KD tx | MCF10A rereplic | HT1080-NT tox | KB-V1 MDR tox | KB-3-1 cytotox | SW480 rereplic
CC(=O)NC(c1ccco1)c1cc(Cl)c2cccnc2c1O (stereo not given) | / | / | / | i | i | /
COc1cc2nc(NC3CCN(C)CC3)nc(N3CCCN(C)CC3)c2cc1OC | -3% | / | 9% | / | / | /
CCOc1cc(/C=N/O)ccc1OCc1ccc([N+](=O)[O-])cc1 | -11% | 13% | -10% | i | i | 10%
Cc1cc(F)ccc1NCc1ccccc1-c1nnc(-c2ccccc2Cl)o1 | / | / | / | i | i | /
COc1cccc(NC(=O)CN(C)C(=O)c2cccnc2Nc2cccc(C(F)(F)F)c2)c1 | 16µM* | 21µM* | ? | ? | ? | ?
O=C(CSc1nc(Nc2ccccc2)nc(N2CCOCC2)n1)Nc1ccccc1Cl | -4% | ? | -6% | 15µM* | i | ?
CN(C)C(=O)c1cccc(-c2cc(NC=O)c3ncc(-c4ccc(F)cc4)n3c2)c1 | ? | / | ? | 21µM* | ? | /
CCOC(=O)C1=C(C)NC(=O)NC1c1ccc(N2CCC(c3ccccc3)=N2)cc1 (stereo not given) | 1% | ? | 5% | i | i | 23µM*
CCCCOc1ccc(C(=O)Nc2onc3c2CCCC3)cc1 | / | / | / | i | i | /
COc1ccc(C(=O)NC2CCCc3ccccc32)cc1S(=O)(=O)N1CCOCC1 (stereo not given) | 3% | 20% | 10% | ? | i | 10µM*
COc1ccc(S(=O)(=O)N2CCN(C(=O)c3ccccc3Cc3ccccc3)CC2)cc1OC | 6% | / | 11% | i | i | /
CCc1c(C)sc(NC(=O)c2cc(CC(C)C)on2)c1C#N | 1% | 11% | 8% | i | i | -10%
CC(C)C(=O)N1CCCC1(C)C(=O)NCc1ccc(Cl)cc1 (stereo not given) | ? | / | 9% | i | i | /
Cc1ccc(S(=O)(=O)CCC(=O)OCC(=O)c2cc(C)ccc2C)cc1 | 1% | 1% | 3% | i | i | 0%
O=C(NNS(=O)(=O)c1ccccc1)c1cnn(-c2ccccc2)c1-n1cccc1 | 1% | 5% | ? | 16µM* | i | -2%
Brc1ccc(-c2nnc3sc(CN4CCCCC4)cn23)cc1 | / | / | / | i | i | /
COCCNC(=O)c1cc2c(c(-c3cccc(C#CC(C)(C)O)c3)n1)[C@@H](CCO)N(S(=O)C(C)(C)C)C2 (stereo not given in full) | 2% | / | -1% | i | i | /
Cc1cccc(NC(=S)NNC(=O)CCn2cc(C)cn2)c1 | 2.8µM* | -1% | 1.3µM* | i | i | ?
N=c1c(S(=O)(=O)c2ccccc2)cc2c(=O)n3ccccc3nc2n1Cc1ccco1 | -19% | 1% | -23% | i | i | 18%
CCOC(=O)CSc1nc2ccc(NC(=O)c3ccc(Cl)cc3)cc2s1 | / | / | / | i | i | /

Screens from PubChem.
